According to PubChem BioAssay (NCI):
The panel holds about 83,000 compounds, 20% with a hit somewhere; the sample as a whole holds those more often.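 For each line, cells grew in 96-well plates with the test compound present at a single concentration for 48 hours.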 A number with no mark means an inactive call. Activity calls are given as the source filed them. Rule for the calls: active = growth percent below 10; inactive = the rest.

Assays:
Assay in all cases: NCI-60 one-dose screen, 48 h (100 = growth as untreated, 0 = no growth, -100 = all killed)
Details in all cases: 10 µM
[1] = tested on: BT-549 breast
[2] = tested on: MDA-MB-435 melanoma
[3] = tested on: SW-620 colon
[4] = tested on: MCF7 breast
[5] = tested on: HCT-116 colon
[6] = tested on: HCC-2998 colon
[7] = tested on: KM12 colon

SMILES	growth [1]	growth [2]	growth [3]	growth [4]	growth [5]	growth [6]	growth [7]
Cc1ccc(NC(=O)Nc2nc3ccccc3s2)cc1NC(=O)Nc1nc2ccccc2s1	104%	97.1%	102%	64.6%	84.9%	93.4%	88.2%
O=C(Nc1ccc(OS(=O)(=O)c2ccccc2)cc1)C12CC3CC(CC(C3)C1)C2	25.8%	72.6%	5.02% (active)	32%	32.8%	26.1%	28.4%
O=C(Nc1ccccc1)Nc1cccc(-n2cc(-c3ccncc3)c(-c3ccc(O)c(Cl)c3)n2)c1	67.1%	52.4%	50.8%	32.5%	41.2%	44.2%	32.6%
CCN(CC)CCCC(C)Nc1nc(-c2ccc(OC)cc2)nc2cc(Cl)ccc12 (stereo not given)	75.6%	35%	80.9%	44.6%	47.1%	54.1%	66.3%
CN(C)CCN1C(=O)c2cccc3c(-c4ccc5ncn(C6CCCCC6)c5c4)ccc(c23)C1=O	56.5%	39.9%	21.4%	12.1%	8.6% (active)	39.8%	24.8%
CCOC1(OCC)OC(c2ccccc2)=C(C#N)C(/C=C\c2ccccc2)C1(OCC)OCC (stereo not given)	95.3%	97.2%	83.2%	77.4%	53.9%	83.1%	84.3%
Cc1nc2ccc(CN(C)c3ccc(C(=O)N[C@@H](CCC(=O)O)C(=O)O)s3)cc2c(=O)[nH]1	57.4%	61.6%	71.4%	23.3%	40%	28.5%	73.4%
CN1CCCNc2c(c(=O)c2=O)NCCCN(C)CCCNc2c(c(=O)c2=O)NCCCN(C)CCCNc2c(c(=O)c2=O)NCCCN(C)CCCNc2c(c(=O)c2=O)NCCCN(C)CCCNc2c(c(=O)c2=O)NCCCN(C)CCCNc2c(c(=O)c2=O)NCCCN(C)CCCNc2c(c(=O)c2=O)NCCC1	67.1%	21.1%	41%	74.1%	59.2%	70.6%	34.9%
S=C1SCC(c2ccccc2)S1 (stereo not given)	109%	102%	111%	99.4%	107%	114%	117%
C/C(=N\Nc1nc2ccccc2s1)c1ccncn1	46.3%	46.2%	31.2%	4.99% (active)	5.21% (active)	46.3%	39.1%
CN(C)CCN1C(=O)c2cccc3cc(N)cc(c23)C1=O	46.9%	33.7%	21%	7.96% (active)	13.7%	15.4%	28.8%
Cc1ccc2oc3nc(C)c(C(=O)NCc4ccccc4)cc3c(=O)c2c1	95.1%	65.5%	77.5%	45.6%	60.6%	35.4%	28.6%
CCCC(F)C(=O)O (stereo not given)	111%	95.8%	105%	97.8%	102%	111%	106%
COc1ccc2c(c1OC)O/C(=C\c1ncc([N+](=O)[O-])n1C)C2=O	-41.3% (active)	-76.4% (active)	-21.2% (active)	28.9%	4.48% (active)	34.6%	43.1%
O=C(Nc1nc2ccc(F)cc2s1)c1cc(-c2ccc(F)cc2)n2nc(-c3ccccc3)cc2n1	88%	62.7%	62.4%	80.6%	79.1%	99.8%	65.9%
COc1ccc(Nc2nc3ccc(NC(=O)NC4CCCCC4)cc3[nH]c2=O)cc1	87.7%	105%	108%	83%	102%	104%	87.1%
COc1ccc(-c2cc(-c3cccc(NS(C)(=O)=O)c3)nc(N)c2C#N)cc1	40.1%	-55.2% (active)	27.4%	16.5%	17%	-25.7% (active)	17.6%
COc1cc(-c2cc(/C=C/C(=O)c3ccc(F)c(F)c3)[nH]n2)cc(OC)c1OC	94.2%	51.7%	67.2%	48.3%	29.3%	87.1%	41%
COc1cc(/C=C2\Oc3cc(OCC(=O)c4ccccc4)ccc3C2=O)cc(OC)c1OC	128%	103%	114%	99.1%	106%	120%	98.9%
Cc1cn(C2CCCCO2)c(=O)nc1NO (stereo not given)	107%	97.6%	105%	80.3%	111%	101%	102%
COc1cccc(NC(=O)c2sc3nc4c(cc3c2N)C(O)CCC4)c1 (stereo not given)	44.4%	-32.5% (active)	23.8%	15.5%	12.3%	19.6%	16.7%
CCCCCCc1cc(N=Nc2ccc(S(=O)(=O)Nc3cc(C)nc(C)n3)cc2)c(O)cc1O	89.9%	100%	113%	92.7%	86.3%	101%	104%
Nc1nccc(Nc2ccccc2)n1	103%	107%	106%	107%	109%	114%	101%
COc1cc(-c2nn3c(/C=C4/C(=O)Nc5ccccc54)c(-c4ccc(C)cc4)nc3s2)cc(OC)c1OC	22.8%	33.6%	54.8%	39.4%	24%	85.1%	51%
CCN(CC)CCOc1nc2ccc(OC)cc2c2c1-c1ccc(OC)cc1C2=O	65.1%	-22.7% (active)	-59.4% (active)	-58.6% (active)	-98.3% (active)	38.6%	-82% (active)

SMILES	growth [1]	growth [2]	growth [3]	growth [4]	growth [5]	growth [6]	growth [7]
CCCCCCCCCCCCCCCCCC(=O)OCCCCCCC	110%	94.6%	97.5%	107%	118%	102%	97.6%
O=C1c2ccc3c4c(ccc(c24)C(=O)N1CCNCc1ccccc1)C(=O)N(CCNCc1ccccc1)C3=O	-21.3% (active)	-75.6% (active)	3.88% (active)	-45.4% (active)	-18% (active)	-92.2% (active)	-43.3% (active)
N=c1c2c(-c3ccccc3)c(-c3ccccc3)n(Cc3ccccc3)c2ncn1CCCO	88.5%	34.2%	21.6%	2.77% (active)	13.3%	64.3%	29.9%
COc1cc(NC(=O)c2sc3nc4c(cc3c2N)C(O)CCC4)cc(OC)c1 (stereo not given)	100%	8.37% (active)	66.1%	50.7%	84.2%	78.9%	69.5%
CC1(C)OC2=C(CC1Br)C(=O)C(=O)c1ccccc12 (stereo not given)	-99.2% (active)	-87.4% (active)	-81.5% (active)	-66.3% (active)	-57% (active)	-19.7% (active)	-93% (active)
COc1ccc(-c2nc3sc(-c4ccc(OC)cc4)c(-c4ccc(OC)cc4)n3c2/C=C/c2ccc(C(C)C)cc2)cc1	98.6%	98.7%	99.7%	90.4%	94.4%	111%	102%
COc1cc(Cl)cc(-c2nn(-c3cccc(NC(=O)Nc4ccc(Cl)c(Cl)c4)c3)cc2-c2ccncc2)c1	29.4%	0.46% (active)	13.3%	4.66% (active)	9.22% (active)	26.7%	14.3%
O=C(Nc1cccc(-n2cc(-c3ccncc3)c(-c3cc(O)cc(Cl)c3)n2)c1)Nc1ccc(Cl)c(C(F)(F)F)c1	47.6%	9.57% (active)	-33.6% (active)	13.4%	6.95% (active)	34.3%	15.1%
Cc1ccc(S(=O)(=O)OCCN(CCOS(=O)(=O)c2ccc(C)cc2)c2c[nH]c(=O)[nH]c2=O)cc1	112%	103%	110%	99.2%	108%	128%	116%
COc1cc(-c2cc(/C=C3\C(=O)Nc4ccc(Cl)cc43)[nH]n2)cc(OC)c1OC	27.1%	10.3%	27.3%	0.175% (active)	4.26% (active)	73.2%	7.16% (active)
CCCCOc1ccc(NC(=O)Nc2nnc(C)s2)cc1	110%	101%	111%	88.1%	94.9%	93.2%	103%
S=c1[nH]ccn1-c1c(Cl)cccc1Cl	88.9%	97.3%	106%	97.8%	93.9%	99.5%	104%
COc1ccc(-c2nn(-c3cccc(NC(=O)Nc4ccccc4)c3)cc2-c2ccncc2)cc1Cl	-40.9% (active)	-66.5% (active)	-19.7% (active)	0.285% (active)	5.36% (active)	-71.1% (active)	-16.2% (active)
COc1ccc(-c2nc3sc(C4CC4)nn3c2/C=C2/C(=O)Nc3ccc(OC)cc32)cc1	40.1%	61.6%	77.7%	30.1%	66.3%	104%	77.8%
CN1CCC2(CC1)NC(=O)c1c(c3ccc(Cl)c(Cl)c3n1C)C2C#N (stereo not given)	84.9%	49.2%	83.9%	28.5%	43%	-1.84% (active)	106%
COC(=O)C1=NNC(=S)N(c2cc(C)[nH]n2)C(=O)C1	107%	99.4%	102%	96%	99.2%	93.6%	102%
CCOC(=O)C(NC(=O)C(Cl)Cl)C(O)c1ccccc1 (stereo not given)	112%	94.9%	100%	94.8%	85.3%	110%	110%
CN(C)c1ccc(N=C2C=CC(=O)c3ccccc32)cc1	94.5%	-87% (active)	93.3%	53.1%	78.4%	67.3%	54.8%
COc1cc(Cc2cc(-c3ccc(Cl)cc3)n[nH]c2=O)ccc1O	95.2%	110%	109%	87.2%	101%	131%	105%
COc1cc(/C=N/NC(=O)c2ccccc2Nc2ccnc(C(F)(F)F)c2)ccc1O	116%	106%	104%	86.8%	102%	123%	114%
COc1ccccc1/C=C/C(=O)c1ccccc1	88.4%	70.7%	14.9%	32.2%	55.3%	101%	27.9%
Nc1nc(Nc2ccccc2)n[nH]1	88.8%	99.2%	107%	95.8%	97.7%	98.1%	107%
CS(=O)(=O)Nc1cccc(-c2cc(-c3ccccc3Cl)c(C#N)c(N)n2)c1	37.1%	-45.8% (active)	24.5%	22.7%	21.8%	-3.16% (active)	24.5%
c1ccc2c(c1)oc1c3c(ccc12)NCCC3	89.5%	106%	103%	40.9%	95.7%	97.2%	101%
CC(=O)c1cc(Br)ccc1O	110%	99.1%	102%	102%	112%	101%	102%
